According to PubChem BioAssay (NCI):
About 83,000 compounds went through this panel and 20% of them were active in at least one assay; those are over-represented in the sample as a whole.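 Interpretation: 100, growth as untreated; towards 0, rising growth inhibition; 0, no net growth; 0 to -100, cell death. Compounds scoring below 10 were considered active.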 Activity calls are given as the source filed them.

What was measured:
Assay in all cases: NCI-60 one-dose screen, 48 h (100 = growth as untreated, 0 = no growth, -100 = all killed)
HCT-15 colon = conditions: 10 µM unless noted
HT29 colon = conditions: 10 µM unless noted
SNB-75 CNS = conditions: 10 µM unless noted
SNB-19 CNS = conditions: 10 µM unless noted
U251 CNS = conditions: 10 µM unless noted
PC-3 prostate = conditions: 10 µM unless noted
SK-MEL-5 melanoma = conditions: 10 µM unless noted
UACC-62 melanoma = conditions: 10 µM unless noted
LOX IMVI melanoma = conditions: 10 µM unless noted
SK-MEL-2 melanoma = conditions: 10 µM unless noted
EKVX NSCLC = conditions: 10 µM unless noted
SN12C renal = conditions: 10 µM unless noted
UO-31 renal = conditions: 10 µM unless noted
TK-10 renal = conditions: 10 µM unless noted
ACHN renal = conditions: 10 µM unless noted
A498 renal = conditions: 10 µM
HL-60(TB) leukemia = conditions: 10 µM unless noted
CCRF-CEM leukemia = conditions: 10 µM unless noted
SK-MEL-28 melanoma = conditions: 10 µM unless noted
CAKI-1 renal = conditions: 10 µM unless noted

Measured: growth

Nc1nc([Se])c2ncn(C3OC(CO)C(O)C3O)c2n1 (stereo not drawn)
inactive: HCT-15 colon 85.6% | HT29 colon 55.2% | SNB-75 CNS 96.7% | SNB-19 CNS 98% | U251 CNS 94.6% | PC-3 prostate 93.4% | SK-MEL-5 melanoma 92.2% | UACC-62 melanoma 68.5% | LOX IMVI melanoma 10.1% | SK-MEL-2 melanoma 104% | EKVX NSCLC 62.9% | SN12C renal 94.7% | UO-31 renal 84.9% | TK-10 renal 59.6% | ACHN renal 84.3% | A498 renal 95.3% | HL-60(TB) leukemia 41.7% | CCRF-CEM leukemia 16.3%

c1ccc(COc2ccc3[nH]cc(CCN(Cc4ccccc4)Cc4ccccc4)c3c2)cc1
inactive: HCT-15 colon 47.2% | HT29 colon 83.5% | SNB-75 CNS 89.2% | SNB-19 CNS 104% | U251 CNS 81.6% | PC-3 prostate 57.7% | SK-MEL-5 melanoma 88.3% | LOX IMVI melanoma 81.8% | SK-MEL-28 melanoma 104% | SK-MEL-2 melanoma 93.6% | EKVX NSCLC 82.8% | SN12C renal 86.3% | UO-31 renal 60.3% | TK-10 renal 109% | ACHN renal 97.1% | CAKI-1 renal 71.8% | A498 renal 105% | HL-60(TB) leukemia 91.8% | CCRF-CEM leukemia 73.8%

CC(=O)OCC1O[C@@H]([S-])C(OC(C)=O)[C@H](OC(C)=O)[C@@H]1OC(C)=O.[Au+].c1ccc(CN2[CH-]N(Cc3ccccc3)C(c3ccccc3)=C2c2ccccc2)cc1
active: HCT-15 colon -63% | U251 CNS -59.3% | UACC-62 melanoma 8.41% | LOX IMVI melanoma -65.7% | SK-MEL-28 melanoma -56.8% | CCRF-CEM leukemia 7.57%
inactive: HT29 colon 50.3% | SNB-75 CNS 40.8% | SNB-19 CNS 36.8% | PC-3 prostate 39.4% | SK-MEL-5 melanoma 48.5% | SN12C renal 23.6% | UO-31 renal 45% | TK-10 renal 29.6% | ACHN renal 30.1% | A498 renal 42.1%

O=C1CC2(CC3(Cl)C(Cl)=C(Cl)C2(Cl)C3(Cl)Cl)C(=O)O1 (stereo not drawn)
inactive: HCT-15 colon 113% | HT29 colon 113% | SNB-75 CNS 89.4% | SNB-19 CNS 106% | U251 CNS 107% | PC-3 prostate 93.6% | SK-MEL-5 melanoma 102% | UACC-62 melanoma 112% | SK-MEL-28 melanoma 112% | SK-MEL-2 melanoma 121% | EKVX NSCLC 95.7% | SN12C renal 107% | UO-31 renal 63.5% | TK-10 renal 98.7% | ACHN renal 105% | CAKI-1 renal 97.9% | A498 renal 98.9% | CCRF-CEM leukemia 114%

COC(=O)[C@@H](C)C[C@H](Cc1ccccc1)NC(=O)c1nc([C@@H](C[C@H](C(C)C)N(C)C(=O)[C@@H](NC(=O)[C@H]2CCCCN2C)C(C)C)OC(C)=O)sc1C
active: HT29 colon 4.71% | SK-MEL-5 melanoma -39.2% | A498 renal -19.3% | HL-60(TB) leukemia -43.5% | CCRF-CEM leukemia 7.82%
inactive: HCT-15 colon 12.9% | SNB-75 CNS 12.7% | SNB-19 CNS 24.3% | U251 CNS 14.6% | PC-3 prostate 28.9% | UACC-62 melanoma 30.2% | LOX IMVI melanoma 12.4% | SK-MEL-2 melanoma 26.5% | EKVX NSCLC 33.9% | UO-31 renal 44.5% | TK-10 renal 31.1%

CC1=C(CN)C2=C(C)C3(CC3)[C@@](C)(O)C(=O)C2=C1
inactive: HCT-15 colon 96.4% | HT29 colon 94.5% | SNB-75 CNS 57.7% | SNB-19 CNS 83.2% | U251 CNS 84% | PC-3 prostate 88.3% | SK-MEL-5 melanoma 98.8% | UACC-62 melanoma 97% | LOX IMVI melanoma 91.6% | SK-MEL-2 melanoma 98.5% | EKVX NSCLC 102% | SN12C renal 90.2% | UO-31 renal 90.3% | TK-10 renal 102% | ACHN renal 97.3% | CAKI-1 renal 94.7% | HL-60(TB) leukemia 88.2% | CCRF-CEM leukemia 110%

COc1cc2c(cc1OCCCn1c(-c3ccccn3)nc3ccccc31)N=C[C@@H]1CCCN1C2=O
inactive: SNB-75 CNS 23.3% | SNB-19 CNS 27.2% | PC-3 prostate 12.8% | EKVX NSCLC 43.3% | SN12C renal 26%
active: HCT-15 colon -22.7% | HT29 colon -26.7% | U251 CNS -44% | SK-MEL-5 melanoma -69.7% | UACC-62 melanoma -75.9% | LOX IMVI melanoma -7.37% | SK-MEL-2 melanoma -71.1% | UO-31 renal -53.7% | TK-10 renal -20.8% | ACHN renal -64.9% | CAKI-1 renal -6.53% | A498 renal -72.1% | HL-60(TB) leukemia -21.7% | CCRF-CEM leukemia 5.34%

CCCCCCCCCCCCCCCCCC1OC[C@@H](COC(=O)O[C@@H](C(=O)O[C@H]2C[C@@]3(O)[C@@H](OC(=O)c4ccccc4)[C@@H]4[C@]5(OC(C)=O)CO[C@@H]5C[C@H](O)[C@@]4(C)C(=O)[C@H](OC(C)=O)C(=C2C)C3(C)C)[C@@H](NC(=O)c2ccccc2)c2ccccc2)O1 (stereo partly drawn)
inactive: HCT-15 colon 100% | HT29 colon 18.2% | SNB-75 CNS 50.2% | SNB-19 CNS 62.1% | U251 CNS 58% | PC-3 prostate 46.6% | SK-MEL-5 melanoma 75.7% | UACC-62 melanoma 58.7% | SK-MEL-28 melanoma 59% | SK-MEL-2 melanoma 82.9% | EKVX NSCLC 96.9% | SN12C renal 72% | UO-31 renal 93.5% | TK-10 renal 108% | ACHN renal 92.4% | A498 renal 70.9% | HL-60(TB) leukemia 35.8% | CCRF-CEM leukemia 59.2%

CN1C(=O)N[C@H]2[C@@H]3NC(=O)c4ccc(Br)n4[C@@H]3C[C@]21O
active: HCT-15 colon 3.29% | HT29 colon -15.6% | SNB-75 CNS -70.3% | SNB-19 CNS -15.6% | U251 CNS -13.8% | PC-3 prostate -11.7% | SK-MEL-5 melanoma -76.7% | UACC-62 melanoma -54.2% | LOX IMVI melanoma -42% | SK-MEL-2 melanoma -55.5% | EKVX NSCLC -17.4% | SN12C renal -14.1% | UO-31 renal 9.15% | TK-10 renal -16.7% | ACHN renal -24.6% | CAKI-1 renal 6.74% | A498 renal -47.8% | CCRF-CEM leukemia -15%

COc1cc2ncnc(Nc3ccc(F)c(Cl)c3)c2cc1OCC(=O)N1CCN(C)CC1
inactive: HCT-15 colon 93.4% | HT29 colon 90.6% | SNB-75 CNS 92.2% | SNB-19 CNS 79.6% | U251 CNS 101% | PC-3 prostate 86% | SK-MEL-5 melanoma 97.5% | UACC-62 melanoma 98.1% | LOX IMVI melanoma 91.5% | SK-MEL-2 melanoma 94.4% | EKVX NSCLC 61.8% | SN12C renal 76.9% | UO-31 renal 55.9% | TK-10 renal 23.4% | ACHN renal 37.8% | CAKI-1 renal 44.1% | A498 renal 69.9% | CCRF-CEM leukemia 87%

CN[C@@]1(c2ccccc2Cl)CCCC[C@@H]1NCC1CCCO1 (stereo partly drawn)
inactive: HCT-15 colon 104% | HT29 colon 101% | SNB-75 CNS 88.2% | SNB-19 CNS 95.8% | U251 CNS 98.2% | PC-3 prostate 94.2% | SK-MEL-5 melanoma 102% | UACC-62 melanoma 96.5% | LOX IMVI melanoma 97.8% | SK-MEL-2 melanoma 99.7% | EKVX NSCLC 99.2% | SN12C renal 96.8% | UO-31 renal 86.4% | TK-10 renal 102% | ACHN renal 99.4% | CAKI-1 renal 93.9% | A498 renal 94.4% | HL-60(TB) leukemia 99.9% | CCRF-CEM leukemia 99.8%

CCOC(=O)[C@@H](C)C[C@H](Cc1ccccc1)NC(=O)c1csc([C@@H](C[C@H](C(C)C)N(C)C(=O)[C@@H](NC(=O)[C@H]2CCCCN2C)C(C)(C)C)OC(C)=O)n1
active: HCT-15 colon 7.37% | HT29 colon 0.339% | SK-MEL-5 melanoma -46.2% | SK-MEL-2 melanoma 1.39% | A498 renal -11.4% | CCRF-CEM leukemia 1.8%
inactive: SNB-75 CNS 11.9% | SNB-19 CNS 24% | U251 CNS 14.7% | PC-3 prostate 21.1% | UACC-62 melanoma 27% | LOX IMVI melanoma 10.1% | EKVX NSCLC 31.5% | SN12C renal 13.3% | UO-31 renal 20.6% | TK-10 renal 49.2% | ACHN renal 17.1%

C=CC[n+]1ccc(-c2cc[n+](CC=C)cc2)cc1
inactive: HCT-15 colon 96.4% | HT29 colon 29.1% | SNB-75 CNS 92.5% | SNB-19 CNS 111% | U251 CNS 89.4% | PC-3 prostate 90.9% | SK-MEL-5 melanoma 71.4% | UACC-62 melanoma 110% | LOX IMVI melanoma 101% | SK-MEL-28 melanoma 102% | UO-31 renal 95% | TK-10 renal 126% | ACHN renal 103% | CAKI-1 renal 94.2% | A498 renal 100% | HL-60(TB) leukemia 93.3% | CCRF-CEM leukemia 84.7%

CC12CCC3C(C=CC4=C(N)C(=O)CCC43C)C1CCC2=O (stereo not drawn)
active: CCRF-CEM leukemia 6.62%
inactive: HCT-15 colon 73% | HT29 colon 51.2% | SNB-75 CNS 94.2% | SNB-19 CNS 103% | U251 CNS 54.2% | PC-3 prostate 46.5% | SK-MEL-5 melanoma 69.7% | UACC-62 melanoma 81% | LOX IMVI melanoma 60.6% | SK-MEL-2 melanoma 74.4% | EKVX NSCLC 98% | SN12C renal 88.5% | UO-31 renal 64.6% | TK-10 renal 85.6% | ACHN renal 88.2% | CAKI-1 renal 84.1% | A498 renal 99.2%

O=c1[nH]cc(N(CCCl)CCCl)c(=O)[nH]1
active: HL-60(TB) leukemia -9.89%
inactive: HCT-15 colon 75.6% | HT29 colon 63.4% | SNB-75 CNS 62.9% | SNB-19 CNS 65.1% | U251 CNS 64.7% | PC-3 prostate 49.5% | SK-MEL-5 melanoma 82% | UACC-62 melanoma 64% | LOX IMVI melanoma 46% | SK-MEL-2 melanoma 102% | EKVX NSCLC 101% | SN12C renal 59.3% | UO-31 renal 42.9% | TK-10 renal 86.8% | ACHN renal 15.5% | CAKI-1 renal 12.8% | CCRF-CEM leukemia 31%

Cc1c(C)c([N+](=O)[O-])c(C)c(C)c1[N+](=O)[O-]
inactive: HCT-15 colon 100% | HT29 colon 100% | SNB-75 CNS 113% | SNB-19 CNS 103% | U251 CNS 99.2% | PC-3 prostate 105% | SK-MEL-5 melanoma 107% | UACC-62 melanoma 102% | LOX IMVI melanoma 106% | SK-MEL-2 melanoma 90.8% | EKVX NSCLC 98.7% | SN12C renal 111% | UO-31 renal 106% | TK-10 renal 107% | ACHN renal 106% | CAKI-1 renal 91.3% | A498 renal 94.3% | CCRF-CEM leukemia 99.1%

Cc1cc(N(CCCl)CCCl)ccc1C=Nc1cccnc1
inactive: HCT-15 colon 84.4% | HT29 colon 91.6% | SNB-75 CNS 60.2% | SNB-19 CNS 81.2% | U251 CNS 76.1% | PC-3 prostate 63.1% | SK-MEL-5 melanoma 77.5% | LOX IMVI melanoma 71.6% | SK-MEL-28 melanoma 97.5% | SK-MEL-2 melanoma 101% | EKVX NSCLC 104% | UO-31 renal 70.3% | TK-10 renal 56.1% | ACHN renal 48.3% | CAKI-1 renal 12.7% | HL-60(TB) leukemia 41.4% | CCRF-CEM leukemia 61.4%
active: A498 renal -72.3%
